# Test results as given in article PMC4336329 (PLoS ONE, 2015).
# The whole screen tested about 310,000 compounds, of which about 14,000 (4.5%) showed an effect of 50% or more. Effects have a minus sign here. Only a selection was taken, and strong results are over-represented in it overall.
# Molecular target: human ether-à-go-go-related gene (hERG) potassium channel (human, UniProt Q12809)
# Assay: primary screen, population patch clamp on CHO cells stably expressing hERG; higher = less effect of the substance
# 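Further: peak tail current of the secondary pulse compared with the same well before compound.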
# Sequence of human ether-à-go-go-related gene (hERG) potassium channel (Q12809 whole entry, looked up): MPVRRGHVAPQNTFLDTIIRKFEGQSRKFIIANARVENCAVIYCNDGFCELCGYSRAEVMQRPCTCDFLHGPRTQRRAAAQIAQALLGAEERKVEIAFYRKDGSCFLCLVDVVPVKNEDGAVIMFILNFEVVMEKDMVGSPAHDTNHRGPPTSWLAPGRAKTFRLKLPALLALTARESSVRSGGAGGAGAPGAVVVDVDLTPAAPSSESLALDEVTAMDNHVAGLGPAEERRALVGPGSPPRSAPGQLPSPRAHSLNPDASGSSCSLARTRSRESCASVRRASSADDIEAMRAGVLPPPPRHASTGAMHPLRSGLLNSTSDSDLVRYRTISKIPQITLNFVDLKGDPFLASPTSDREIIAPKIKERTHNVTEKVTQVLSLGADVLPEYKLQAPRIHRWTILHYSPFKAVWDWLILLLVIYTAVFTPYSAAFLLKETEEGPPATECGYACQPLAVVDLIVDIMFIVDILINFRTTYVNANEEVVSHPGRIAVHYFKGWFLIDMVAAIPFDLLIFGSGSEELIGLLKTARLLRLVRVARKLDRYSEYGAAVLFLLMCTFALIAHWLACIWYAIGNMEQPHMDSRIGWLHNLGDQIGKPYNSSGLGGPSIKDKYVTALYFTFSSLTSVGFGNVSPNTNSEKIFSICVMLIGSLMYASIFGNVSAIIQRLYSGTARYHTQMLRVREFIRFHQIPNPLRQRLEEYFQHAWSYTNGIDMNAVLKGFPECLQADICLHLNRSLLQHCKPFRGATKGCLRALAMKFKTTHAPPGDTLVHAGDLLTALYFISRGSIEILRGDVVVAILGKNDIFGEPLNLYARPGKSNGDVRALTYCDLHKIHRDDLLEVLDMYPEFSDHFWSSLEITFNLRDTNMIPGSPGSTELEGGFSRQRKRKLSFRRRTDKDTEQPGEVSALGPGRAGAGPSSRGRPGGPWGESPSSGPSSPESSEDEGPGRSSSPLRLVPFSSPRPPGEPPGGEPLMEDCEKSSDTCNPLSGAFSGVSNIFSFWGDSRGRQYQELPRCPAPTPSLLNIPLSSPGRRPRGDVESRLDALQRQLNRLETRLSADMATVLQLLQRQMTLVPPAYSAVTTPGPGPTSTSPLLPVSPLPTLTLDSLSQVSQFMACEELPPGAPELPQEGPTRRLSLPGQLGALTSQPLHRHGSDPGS
row,Structure (SMILES),"hERG current change (%, negative = inhibition) at 10uM [%]"
1,COc1ccccc1CC(=O)N1CCCc2ccccc21,0.493
2,Cc1cccc(NC(=O)CN(C)S(=O)(=O)c2ccc(-c3ccc(=O)[nH]n3)s2)c1C,-19.9
3,N#Cc1ccc(OCC(=O)NCC2(N3CCCCC3)CCCCC2)cc1,-78.2
4,CCc1sc(C(=O)NCc2ccccc2)cc1C,-9.06
5,O=C(CSC1=Nc2ccccc2C2=NC(CC(=O)NC3CCCCC3)C(=O)N12)NCc1ccco1 (stereo not drawn),-29.9
6,O=S(=O)(c1ccccc1F)N1CCN(CCc2ccccc2)CC1,-5.81
7,COc1ccc(C(C(=O)NC2CCCCC2)N(Cc2cccnc2)C(=O)c2snc(C(N)=O)c2N)cc1 (stereo not drawn),-11.8
8,COc1cc(/C=C(/NC(=O)c2ccccc2)C(=O)Nc2cccc(O)c2)c([N+](=O)[O-])cc1OC,0.394
9,CC(=O)Nc1ccc2c(c1)C(=O)N(c1cccc3ccccc13)C2=O,-9.32
10,NC(=O)C1CCN(C(=O)COc2ccc3c(c2)oc(=O)c2ccccc23)CC1,3.62
11,CC(C)(C)c1ccc(NC(=O)N2CCN(c3ccc([N+](=O)[O-])cn3)CC2)cc1,-9.81
12,CCCNC(=O)c1cc(C)no1,12.6
13,Clc1ccc(SCCOCCN2CCOCC2)cc1.O=C(O)C(=O)O,1.54
14,CC1CC(C)CN(c2ncnc3c2cnn3-c2ccc(Cl)cc2)C1 (stereo not drawn),3.17
15,Cc1ccc(C)c(-c2cc(C(=O)NC3CC3)c3ccccc3n2)c1,-61.1
16,Cc1cc(OC(C)C(=O)NC2CCN(Cc3ccccc3)CC2)c2c(C)cc(=O)oc2c1 (stereo not drawn),-15.2
17,COc1cccc(NC(=S)N/N=C2\CC(C)(C)Oc3ccc(O)cc32)c1,3.3
18,CC1(C)CC2(CC(c3ccccc3)Oc3cc(O)ccc32)NC(=S)N1 (stereo not drawn),-1.82
19,CCOc1ccccc1CNS(=O)(=O)c1cc(-c2cc(C)no2)ccc1C,-19
20,CCCN1CCc2c(sc(NC(=O)C3CCN(S(=O)(=O)c4cccs4)CC3)c2C(N)=O)C1.Cl,-61.3
21,COc1ccc(-n2c(O)c(C(C)=NCCc3c[nH]c4ccccc34)c(=O)[nH]c2=O)cc1,14.6
22,COc1cc(Cl)c(CN2CCC(CO)(CCOc3ccccc3)CC2)cc1OC,-80.7
23,CCCCNC(C(=O)Nc1ccc([N+](=O)[O-])cc1Br)c1ccccc1 (stereo not drawn),5.72
24,COc1ccc(Br)cc1C(=O)Nc1cc(C)cc(C)c1,5.21
25,O=C(O)c1cc(-c2ccc(Cl)cc2)n(-c2ccccc2)n1,30.3
26,Cn1ccnc1SCC(=O)Nc1nc2ccccc2s1,-25.1
27,O=C(c1ccc2nc3ccc(Cl)cc3c(=O)n2c1)N1CCOCC1,-55.3

row,Structure (SMILES),"hERG current change (%, negative = inhibition) at 10uM [%]"
1,COc1ccccc1-c1nnc2sc(COc3ccc(Cl)cc3)nn12,-37.8
2,Cc1ccc2nc(-c3cccnc3)c(NC3CCCC3)n2c1,-19.7
3,CC(O)CNc1nc2sc3c(c2c(=O)n1CCc1ccccc1)CCCCC3 (stereo not drawn),13.1
4,O=C(O)C1CCN(C(=O)c2ccco2)CC1,9.94
5,CCN1CCN(c2nnc(-c3ccccc3)c3ccccc23)CC1,-36.8
6,O=C(c1cccs1)N1CCN(Cc2ccccc2[N+](=O)[O-])CC1,-17.7
7,C(=N\C(/N=C/c1ccco1)c1ccco1)/c1ccco1,-5.1
8,Cc1cc(=O)[nH]c(COc2ccccc2)n1,17.2
9,CC(NC(=O)/C(=C/c1cccc([N+](=O)[O-])c1)NC(=O)c1ccco1)C(=O)O (stereo not drawn),0.397
10,CCC1Sc2ccc(S(=O)(=O)CCC(=O)Nc3ccc(NC(C)=O)cc3)cc2NC1=O (stereo not drawn),19
11,Cc1ccc(C(=O)NCc2ccco2)cc1Br,-11.5
12,O=C(CCn1nc(-c2ccc(Cl)cc2)ccc1=O)N1CCN(c2ccccc2)CC1,-45.9
13,Cc1cc2cc(C(c3nnnn3C3CCCC3)N(Cc3cccnc3)Cc3ccco3)c(=O)[nH]c2cc1C (stereo not drawn),-24.3
14,CCCc1cc(-n2cnc3ccccc32)n2c(nc3ccccc32)c1C#N,-50.1
15,NC(=O)c1ccccc1OCC(=O)N1CCCc2ccccc21,14.5
16,CCC(=O)c1ccc2ncccc2c1,12.2
17,O=C(O)c1cncc(Br)c1,27.3
18,O=C(NCCN1CCN(C(=O)c2cccc([N+](=O)[O-])c2)CC1)C(=O)NCc1ccc(Cl)cc1,-50.1
19,COc1cc(C2NC(=O)NC(C)=C2C(C)=O)cc(OC)c1OC (stereo not drawn),9.41
20,Cl.Fc1ccccc1Nc1nc(Cl)nc(Cl)n1,7.69
21,COc1ccccc1NC(=O)c1ccc(S(=O)(=O)N(C)c2ccccc2)cc1,-3.47
22,CCC(=O)c1ccc(N2CCN(C(=O)COc3ccccc3F)CC2)c(F)c1,-50.9
23,COc1ccc(S(=O)(=O)Nc2cc(C(C)C)c(O)cc2C)cc1,-2.38
24,Cc1ccsc1CN(C(=O)c1ccc([N+](=O)[O-])cc1)C1CCS(=O)(=O)C1 (stereo not drawn),-60.8
25,CN(C)CCCN(C(=O)c1nc2ccccc2s1)c1nc2ccc(F)cc2s1.Cl,4.17
26,O=C(NCCCc1nc2ccccc2[nH]1)c1cccs1,-5.12
27,N#Cc1ccccc1Oc1ccc(S(=O)(=O)N2CCCCC2)cn1,-79.6
